Structures are written as SMILES. The source made the active and inactive calls. Rule for the calls: active = hit-call score of the fitted dose curve at least 0.9, where 1 is the maximum; inactive = score below 0.9.

Transcription factor E2F1 (Homo sapiens), sequence (Q01094 whole entry, looked up): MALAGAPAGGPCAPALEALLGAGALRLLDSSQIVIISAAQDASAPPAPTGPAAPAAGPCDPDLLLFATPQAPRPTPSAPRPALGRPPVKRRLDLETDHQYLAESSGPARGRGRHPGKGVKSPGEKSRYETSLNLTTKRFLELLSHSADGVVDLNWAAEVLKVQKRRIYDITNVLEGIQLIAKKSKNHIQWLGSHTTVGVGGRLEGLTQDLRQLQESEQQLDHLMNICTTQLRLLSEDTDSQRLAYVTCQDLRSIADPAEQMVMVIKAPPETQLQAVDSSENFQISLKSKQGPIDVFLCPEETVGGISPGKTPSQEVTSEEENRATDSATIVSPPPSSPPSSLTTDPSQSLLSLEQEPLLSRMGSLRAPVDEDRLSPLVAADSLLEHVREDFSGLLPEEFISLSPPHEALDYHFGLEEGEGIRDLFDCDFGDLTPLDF

The experiment has as its target Transcription factor E2F1 (Homo sapiens) (UniProt Q01094). In words: ATG_E2F_CIS: Attagene CIS-FACTORIAL HepG2 Assay for human E2F Transcription Factor 1 (AID 2282935). Particulars: HepG2 Attagene cis-reporter, E2F reporter RNA transcripts; actives raise or lower the signal. The protocol: ATG_CIS is a cell-based, multiplexed-readout assay that uses HepG2, a human liver cell line, with measurements taken at 24 hours after chemical dosing in a 24-well plate.ATG_E2F_CIS is one of 52 assay component(s) measured or calculated from the ATG_CIS assay. It is designed to make measurements of mRNA induction, a form of inducible reporter, as detected with fluorescence intensity signals by Reverse transcription polymerase chain reaction (RT-PCR) and Capillary electrophoresis technology.Data from the assay component ATG_E2F_CIS was analyzed into 1 assay endpoint. This assay endpoint, ATG_E2F_CIS, was analyzed with bidirectional fitting relative to DMSO as the negative control and baseline of activity. Using a type of inducible reporter, measures of mRNA for gain or loss-of-signal activity can be used to understand the reporter gene at the transcription factor-level as they relate to the gene E2F1. Furthermore, this assay endpoint can be referred to as a primary readout, because this assay has produced multiple assay endpoints where this one serves a reporter gene function. To generalize the intended target to other relatable targets, this assay endpoint is annotated to the dna binding intended target family, where the subfamily is E2F transcription factor.
Human liver HepG2 cells are transiently transfected with multiple reporter transcription units (MRTUs) in 6-well plates using FuGene 6 reagent (Roche; 3 ml FuGene/1 mg DNA). The MRTU constructs are regulated by a cis-regulating element (promoter). […] A major difference between the CIS and TRANS system is that in CIS activities of endogenous TFs are measured, whereas the TRANS assay evaluates changes in activities of exogenous, chimeric NR-Gal4 proteins. […] At the end of 24 hour incubation, total RNA was isolated using TriZol reagent (Invitrogen). The isolated RNA is then reverse-transcribed using oligo(dT) primer and Mo-MLV reverse transcriptase (Invitrogen) with DNAse I (Ambion) treatment for 30 min. The one-tenth of the produced cDNA was amplified by PCR using Taq DNA polymerase (Invitrogen) and two reporter sequence-specific primers. The PCR products were fluorescently labeled by primer extension with 6-arboxyfluorescein (6-FAM) 5'-labeled reporter sequence-specific primer (2 min at 95 C, 20 s at 68 C and 10 min at 72 C) and these products were digested with 5U of HpaI (New England Biolabs) for 2h at 37 C. The fragments were purified using Qiaquick PCR columns (Qiagen), analyzed on an ABI 3130xL genetic analyzer (Applied Biosystems) with peak positions identified by using a set of X-rhodamine (ROX)-labeled MapMarker1000 molecular weight standards (BioVentures). The raw capillary electrophoresis data was processed using Attagraph software (Attagene).
For `CC(C)c1ccccc1O`, the call was inactive.

As to `COc1ccc(CCO)cc1`, the compound was classed as inactive.

In the case of `CS(=O)(=O)c1ccc(Cl)cc1`, the compound was classed as inactive.

As for `CC1(C)COCN1`, the result was inactive.

For `CC1(C)O[C@@H]2C[C@H]3[C@@H]4CCC5=CC(=O)C=C[C@]5(C)[C@@]4(F)[C@@H](O)C[C@]3(C)[C@]2(C(=O)CO)O1`, the compound was classed as inactive.

Regarding `CCCC(=O)C(CC)Sc1ccoc1C` (stereo not given), the compound was classed as inactive.

Turning to `CCc1ccc(O)c(OC)c1`, the call was inactive.

For the compound `CC(=O)O[C@@H]1C[C@@H]2CC[C@@]1(C)C2(C)C`, the outcome was inactive.

For `O=[N+]([O-])c1ccc(O)cc1C(F)(F)F`, the outcome was inactive.

Turning to `CCOC(=O)[C@@H](C)Oc1ccc(Oc2nc3ccc(Cl)cc3o2)cc1`, the call was inactive.

Consider `O=C(O)c1ccc(O)cc1`, for which the compound was classed as inactive.

Take `CC1=C(Br)C(=O)C(Br)=C/C1=C(/c1ccccc1S(=O)(=O)O)c1cc(Br)c(O)c(Br)c1C`: the compound was classed as inactive.

As to `CCO/C=C1\N=C(c2ccccc2)OC1=O`, the compound was classed as inactive.

For the compound `Cc1c(C2(c3cc(Br)c(O)c(Br)c3C)OS(=O)(=O)c3ccccc32)cc(Br)c(O)c1Br`, the compound was classed as inactive.

Turning to `CCC(C)c1cc([N+](=O)[O-])cc([N+](=O)[O-])c1OC(=O)OC(C)C` (stereo not given), the compound was classed as inactive.

`CCC(C)S` (stereo not given): the result was inactive.

Turning to `COc1ccc(CCN2CCC(Nc3nc4ccccc4n3Cc3ccc(F)cc3)CC2)cc1`, the compound was called inactive.

With `Cc1cccc(Nc2ccccc2)c1`, the compound was classed as inactive.

Take `Cc1occc(=O)c1OC(=O)C(C)C`: the compound was called inactive.

Consider `CC(=O)C(C)O` (stereo not given), for which the compound was called inactive.

As to `CCCCN(CCCC)C(=O)N(CCCC)CCCC`, the result was inactive.

As to `C=C(CC(=O)O)C(=O)O`, the compound was classed as inactive.

On to `C=C(C)CNCC`, for which the result was inactive.

Consider `C=C[Si]1(C)O[Si](C)(C=C)O[Si](C)(C=C)O[Si](C)(C=C)O1` (stereo not given), for which the call was inactive.

Turning to `Nc1ccc2c(O)cc(S(=O)(=O)O)cc2c1`, the outcome was inactive.

Turning to `Nc1c(Cl)cc(Cl)cc1[N+](=O)[O-]`, the compound was classed as inactive.

As for `O=C(O)c1cc(C(=O)O)cc([N+](=O)[O-])c1`, the call was inactive.

For `OC[C@H]1O[C@@H]2O[C@H]3[C@H](O)[C@@H](O)[C@@H](O[C@H]4[C@H](O)[C@@H](O)[C@@H](O[C@H]5[C@H](O)[C@@H](O)[C@@H](O[C@H]6[C@H](O)[C@@H](O)[C@@H](O[C@H]7[C@H](O)[C@@H](O)[C@@H](O[C@H]8[C@H](O)[C@@H](O)[C@@H](O[C@H]9[C@H](O)[C@@H](O)[C@@H](O[C@H]1[C@H](O)[C@H]2O)O[C@@H]9CO)O[C@@H]8CO)O[C@@H]7CO)O[C@@H]6CO)O[C@@H]5CO)O[C@@H]4CO)O[C@@H]3CO`, the call was inactive.

Consider `CC(C)C[C@H](NC(=O)OCC1c2ccccc2-c2ccccc21)C(=O)O`, for which the outcome was inactive.

Take `c1ccc(Oc2ccccc2)cc1`: the outcome was inactive.

As for `Cc1[nH]c(=O)c(C#N)cc1-c1ccncc1`, the outcome was inactive.

As for `O=C1CCCC=CCCCCCCCCCC1`, the outcome was inactive.

On to `CN1C(=O)c2ccccc2C1=O`, for which the result was inactive.

Turning to `C=C(C)C1CC=C(C)C(=O)C1` (stereo not given), the result was inactive.

Turning to `CCC1CCCCC1`, the call was inactive.

`CC(=O)CC(=O)Nc1ccc(C)cc1C`: the result was inactive.

In the case of `Nc1ccccc1[N+](=O)[O-]`, the compound was classed as inactive.

Take `Cc1ccc(S(=O)(=O)Oc2ccc(N=Nc3ccc(-c4ccc(N=Nc5c(O)ccc6cc(S(=O)(=O)O)cc(S(=O)(=O)O)c56)c(C)c4)cc3C)cc2)cc1`: the outcome was inactive.

For the compound `C=C(C)C(=O)OCCOCCOCCOCCOC(=O)C(=C)C`, the result was inactive.

As for `CC1(C)C(=O)N(Cl)C(=O)N1Br`, the compound was classed as inactive.

The values above are taken from PubChem BioAssay (EPA / NIEHS).
